Measured values published in PubChem BioAssay AID1159580 (chemical genetic matrix, 2015).
Several values for one entry are separate records, joined by “and”; a condition that tells them apart may be missing. Equal entries are not always repeated. Among all 5,500 compounds or so, about 2,000 (36%) were called active. About 18% were inconclusive and are not listed. Rule as the data show it: active = normalized growth mostly below about 0.91 (no sharp cut-off); inconclusive = no clear call, values can overlap the other calls; inactive = mostly above about 0.92. The list shows a part of the results.

Assay: chemical genetic growth profiling, strain panel (AID 1159580);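 also: tested at 20 µM; growth read once vehicle control cultures reached saturation at 30 °C; 1 = growth at the plate median or of vehicle wells; lower values mean less growth of the strain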
Details: S. cerevisiae deletion strains, growth OD

Measured: normalized growth

CC(=O)N[C@@H](Cc1c[nH]c2ccccc12)C(=O)O
inactive: locus YAL013W, strain DEP1, active compounds read low 1.01 | locus YAL021C, strain ccr4, active compounds read low 0.991 | locus YAL026C, strain drs2, active compounds read low 0.978 | locus YAL030W, strain snc1, active compounds read low 0.999 | locus YBL061C, strain skt5, active compounds read low 0.975 | locus YBR009C, strain hhf1, active compounds read low 1.03 | locus YBR021W, strain FUR4, active compounds read low 0.998 | locus YBR023C, strain chs3, active compounds read low 0.996 | locus YBR171W, strain sec66, active compounds read low 0.977 | locus YBR229C, strain ROT2, active compounds read low 1 | locus YBR231C, strain swc5, active compounds read low 0.981 | locus YBR279W, strain paf1, active compounds read low 0.982 | locus YCL011C, strain gbp2, active compounds read low 0.982 | locus YCL016C, strain dcc1, active compounds read low 0.97 | locus YCL029C, strain bik1, active compounds read low 1.03 | locus YCL061C, strain MRC1, active compounds read low 0.991 | locus YCL069W, strain vba3, active compounds read low 0.979 | locus YCR088W, strain abp1, active compounds read low 0.992 | locus YDL005C, strain med2, active compounds read low 0.971 | locus YDL035C, strain GPR1, active compounds read low 1.01 | locus YDL040C, strain nat1, active compounds read low 0.983 | locus YDL074C, strain BRE1, active compounds read low 1.03 | locus YDL101C, strain DUN1, active compounds read low 1.02 | locus YDL134C, strain PPH21, active compounds read low 0.987 | locus YDL185W, strain tfp1, active compounds read low 1.01 | locus YDL192W, strain arf1, active compounds read low 1.01 | locus YDR001C, strain nth1, active compounds read low 0.992 | locus YDR069C, strain doa4, active compounds read low 0.998 | locus YDR101C, strain arx1, active compounds read low 1.01 | locus YDR137W, strain rgp1, active compounds read low 0.968 | locus YDR150W, strain NUM1, active compounds read low 1 | locus YDR159W, strain sac3, active compounds read low 1.01 | locus YDR162C, strain NBP2, active compounds read low 1.01 | locus YDR195W, strain ref2 0.942 | locus YDR297W, strain sur2, active compounds read low 0.994 | locus YDR318W, strain mcm21, active compounds read low 1.02 | locus YDR334W, strain swr1, active compounds read low 0.981 | locus YDR335W, strain msn5, active compounds read low 0.987 | locus YDR388W, active compounds read low 1.03 | locus YDR392W, strain spt3, active compounds read low 0.988 | locus YDR502C, strain sam2, active compounds read low 1.02 | locus YEL003W, strain gim4, active compounds read low 0.986 | locus YEL037C, strain rad23, active compounds read low 0.986 | locus YEL061C, strain CIN8 (second series), active compounds read low 0.985 | locus YEL061C, strain CIN8, active compounds read low 1 | locus YER015W, strain faa2, active compounds read low 0.991 | locus YER016W, strain bim1, active compounds read low 0.953 | locus YER110C, active compounds read low 1.02 | locus YER111C, strain swi4, active compounds read low 0.971 | locus YER155C, strain BEM2 (second series), active compounds read low 0.982 | locus YER155C, strain BEM2, active compounds read low 0.997 | locus YER167W, strain BCK2, active compounds read low 1.01 | locus YFR010W, strain ubp6, active compounds read low 1 | locus YGL078C, strain dbp3, active compounds read low 1.01 | locus YGL086W, strain mad1, active compounds read low 1.02 | locus YGL167C, strain pmr1, active compounds read low 0.983 | locus YGL173C, strain kem1, active compounds read low 0.985 | locus YGL227W, strain vid30, active compounds read low 0.984 | locus YGL240W, strain doc1, active compounds read low 1.02 | locus YGL248W, strain PDE1, active compounds read low 1.04 | locus YGL253W, strain hxk2, active compounds read low 0.979 | locus YGR078C, strain PAC10, active compounds read low 1.01 | locus YGR135W, strain pre9, active compounds read low 1.03 | locus YGR229C, strain SMI1, active compounds read low 1.01 | locus YGR252W, strain gcn5, active compounds read low 1.02 | locus YHR013C, strain ard1, active compounds read low 0.952 | locus YHR027C, strain rpn1, active compounds read low 0.976 | locus YHR030C, strain SLT2, active compounds read low 1 and 0.996 | locus YHR079C, strain IRE1 (second series), active compounds read low 1.02 | locus YHR079C, strain IRE1, active compounds read low 0.987 | locus YHR094C, strain hxt1, active compounds read low 1.01 | locus YHR129C, strain ARP1, active compounds read low 1 | locus YHR142W, strain chs7, active compounds read low 0.977 | locus YHR200W, strain rpn10, active compounds read low 1.02 | locus YIL066C, strain RNR3, active compounds read low 1 | locus YIL073C, strain SPO22, active compounds read low 1.04 | locus YIL125W, strain kgd1, active compounds read low 1.01 | locus YIR030C, strain dcg1, active compounds read low 1.02 | locus YJL092W, strain hpr5, active compounds read low 0.986 | locus YJL095W, strain BCK1 (second series), active compounds read low 0.996 | locus YJL095W, strain BCK1, active compounds read low 1.05 and 0.998 | locus YJL115W, strain asf1, active compounds read low 0.978 | locus YJL129C, strain trk1, active compounds read low 0.956 | locus YJL134W, strain LCB3, active compounds read low 1.01 | locus YJL154C, strain vps35, active compounds read low 0.968 | locus YJL164C, strain tpk1, active compounds read low 0.988 | locus YJL166W, strain qcr8, active compounds read low 1.01 | locus YJL168C, strain set2, active compounds read low 1.02 | locus YJL187C, strain SWE1 (second series), active compounds read low 1.01 | locus YJL187C, strain SWE1, active compounds read low 0.987 | locus YJR043C, strain POL32, active compounds read low 1.03 | locus YJR066W, strain TOR1, active compounds read low 0.901
